About 8,600 (12%) of roughly 69,000 compounds showed an effect of 50% or more. For the sample, strong results were picked, then their nearest neighbours and some compounds at random.

In this test the test system is Plasmodium berghei. Description: Screen against P. berghei liver stage (PbLuc), transformed with Luciferase, at 10uM. In kind it is functional, HepG2. The note with it: tested at 10 uM.
`CS(=O)(=O)N1CC[C@]2(O)CCN(c3ccnc(N)n3)C[C@@H]2C1`: the INHIBITION amounted to 20.8%. For the compound `CC(C)c1ccc(CCC(=O)N2CCOCC2c2ncon2)cc1` (stereo not drawn), the INHIBITION was found to be -3.2%. Take `CN(C)CCN1CCC2(CCN(C(=O)c3ccncc3)CC2)C1=O`: the INHIBITION worked out at 13.7%.

Regarding `CC(=O)N1CCC2(CCCN(C(=O)c3ccccc3)C2)C1` (stereo not drawn), the INHIBITION is 22.2%. For `COc1ccc(-n2cc(CNC(=O)c3ccccn3)nn2)cc1`, the INHIBITION is -15.9%. Next, `Cc1ccc(CN2CCN(CC(=O)Nc3ccc4nsnc4c3)CC2)o1`: 46.1%; `CN1CC[C@H]2CN(C(=O)COCc3nc4cc(F)ccc4[nH]3)C[C@H]21`: 47.3%; `Cc1nc(CN2CCN(C(=O)CCc3cccc(Cl)c3)CC2)no1`: 75.2%. In the case of `COCCCNC(=O)CN(C)C(=O)CN(C)c1ccc(C#N)cn1`, the INHIBITION is listed as -12.1%. `Cc1cnn(CC(C)NCc2ccncc2)c1` (stereo not drawn): the INHIBITION came to -17.6%. Regarding `CN(C)S(=O)(=O)N1C[C@H]2CC[C@@H](C1)N(Cc1cccc(C#N)c1)C2`, the INHIBITION came to -6.88%. For `CN(c1ncc(S(N)(=O)=O)s1)C1CCc2ccccc21` (stereo not drawn), the INHIBITION is recorded as 36.5%.

`CC(=O)N1N=C(Cc2ccccc2)OC1C(=O)NCC(C)C` (stereo not drawn): the INHIBITION is listed as -21.1%. With `COc1cc(-c2nccn2CCn2cccn2)cc2c1OCO2`, the INHIBITION is 9.56%.

In the case of `CN(C)CCOCc1nnc2n1CCN(CC1CC1)CC2`, the INHIBITION was 36.2%. As to `CC(C)NC(=O)N1CCCC2(CCN(c3ccsc3)C2=O)C1` (stereo not drawn), the INHIBITION stood at -4.82%.

On to `Cc1nc(CN2CCN(C(=O)c3ccnc(N(C)C)c3)CC2)cs1`, for which the INHIBITION amounted to 43.2%. Next, `CN(C(=O)c1ccnn1C)[C@@H]1CCC[C@@H](Oc2ccccc2)[C@@H]1O`: 34%; `Cc1nnc(NC(=O)NCc2ccnc(N(C)C)c2)s1`: -39.7%. For `CC1CCN(C(=O)c2cnn3c(-c4ccco4)ccnc23)CC1`, the INHIBITION was -82.6%. Regarding `O=C1CCc2cc(NC(=O)N3CCCN(Cc4cccs4)CC3)ccc21`, the INHIBITION stood at 53.8%. In the case of `O=C(NCCNc1cccnc1)C(c1cccnc1)N1CCCC1` (stereo not drawn), the INHIBITION turned out to be -0.55%. Regarding `COc1ccc(CNC(C)c2cnc3cc(C)nn3c2C)cc1` (stereo not drawn), the INHIBITION was found to be 28.4%. Then `Cc1ccc(NC2CCN(C(=O)c3cscn3)CC2)nn1`, with -77.1%.

In the case of `CCO[C@@H]1CC[C@H]2[C@H]1OCCN2CC1CCC1`, the INHIBITION is listed as 54.7%. `c1cc(CN2CCO[C@H]3[C@H](OCC4CCOCC4)CC[C@@H]32)co1`: the INHIBITION is reported as -34.9%. Turning to `CC(C)n1nnc(CC(=O)NCC2(c3ccccc3F)CCOCC2)n1`, the INHIBITION is listed as 27.05%. Then `Cn1cnc2c1C(COCC1CCOCC1)CN(C(=O)C1CC=CC1)C2` (stereo not drawn), with 45.1%; and `CNC(=O)N1CC[C@@H]2CN(Cc3cccnc3)S(=O)(=O)[C@@H]2CC1`, with 22.2%; and `Cc1[nH]ncc1C(=O)NCC1CCC2(CC1)OCCO2`, with 32%. On to `O=C(NCc1ccccc1)C1=NOC2(CCNC2)C1` (stereo not drawn), for which the INHIBITION is recorded as 24.5%. With `Cc1cc2c(=O)n3c(nc2s1)CCN(Cc1ccncc1)CC3`, the INHIBITION was found to be 58.6%.

As for `N#Cc1cccnc1N1CCCC(CO)(Cc2ccccc2F)C1` (stereo not drawn), the INHIBITION worked out at -17.2%. As to `CCc1ccc(CNc2cc(-c3ccoc3C)nn2CCO)o1`, the INHIBITION was found to be 54.4%. Next, `COCC1CN(C(=O)CC2Cc3ccccc3C2)Cc2c1cnn2C` (stereo not drawn): 59%; `COCC1CN(C(=O)Cc2cccs2)Cc2c1cnn2C` (stereo not drawn): 66%. Turning to `COCCN1CCO[C@@H]2CN(C(=O)Cc3cccc(F)c3)CC[C@@H]2C1`, the INHIBITION was 10.5%. On to `CC(C)C(=O)Nc1ncn(Cc2cccc(Br)c2)n1`, for which the INHIBITION was found to be 53.3%. Regarding `CCCc1nc(N2CCCN(c3ncccn3)CC2)c2cnn(C)c2n1`, the INHIBITION is 30.9%. As to `CCC(C)NC(=O)c1cc(Br)c2c(c1)OCCO2` (stereo not drawn), the INHIBITION is listed as 23.5%. `Cc1ccc(CN[C@@H]2CO[C@H](CNS(=O)(=O)c3ccccc3)[C@H]2O)cc1`: the INHIBITION came to 27.5%. Next, `Cn1ccnc1CN1CCN2C[C@H](Oc3ccccc3)C[C@H]2C1`: 39.8%; `O=C(C1CCOCC1)N1CC[C@H]2[C@H]1CCN2c1nncs1`: 40.8%.

With `CCc1ccc(CN2C[C@@H]3COC[C@H](NS(C)(=O)=O)[C@@H]3C2)o1`, the INHIBITION worked out at -12.2%. Then `O=C(c1ccccc1C1CCNC1)N1CCC(N2CCC(O)CC2)CC1` (stereo not drawn), with 11.5%; and `O=C(NC1CCCC1)C1CCN(c2cc(-n3ccnc3)ncn2)CC1`, with 48%; and `CSc1sc(NC(=O)Cc2c(C)nc(C)[nH]c2=O)nc1C`, with 71.4%. Consider `Cn1cc(CN2CCC(Cn3cc(-c4ccccc4)nn3)CC2)cn1`, for which the INHIBITION is reported as 48.8%. As to `CCn1cc(CN2CCN(C(=O)c3cc(Br)cs3)CC2)c(C)n1`, the INHIBITION was 38.3%. For the compound `COc1ccccc1/C=C/CNCC1CCc2nncn2C1` (stereo not drawn), the INHIBITION came out at 38%. Consider `Brc1cccnc1OC1CCNCC1`, for which the INHIBITION came out at 51%. For the compound `Cc1ccc2nc(CNCCCOc3ccccc3)cc(O)c2c1` [UCSF924], the INHIBITION turned out to be 75.7%. In the case of `COC1COC2(CCN(C(=O)c3ncccn3)CC2)C1` (stereo not drawn), the INHIBITION is reported as 37.8%. As for `CNS(=O)(=O)c1cccc(CNC(=O)c2cc(C)no2)c1`, the INHIBITION is -4.16%. Take `Cc1cn2c(n1)C(CNCC1=Cc3cc(Cl)ccc3OC1)CCC2` (stereo not drawn): the INHIBITION was 90.2%. Consider `COCCN1CCc2ncnc(-c3ccccc3)c2CC1`, for which the INHIBITION was found to be 8.66%. On to `Cc1sc2nc(CCN)nc(N(C)CCCC3CCCO3)c2c1C` (stereo not drawn), for which the INHIBITION was determined as 43.2%. In the case of `COC(C)c1cccc(NC(=O)N(CCC#N)Cc2ccccn2)c1` (stereo not drawn), the INHIBITION was found to be 27.8%. As to `COc1cc(C(=O)NS(=O)(=O)c2cncc(Br)c2)cc(OC)c1C`, the INHIBITION is recorded as -4.68%. `CCC(NC1CCCC1)c1ccc(S(C)(=O)=O)cc1` (stereo not drawn): the INHIBITION stood at 22.1%. Consider `CN(C)S(=O)(=O)N1C[C@@H](OCc2cccnc2)[C@H]2OCCC[C@H]21`, for which the INHIBITION was found to be 11.6%.

On to `CN(C)CCN1CCOCC2(CCN(Cc3ccc[nH]3)CC2)C1`, for which the INHIBITION is on record as -7.94%. Consider `O=C1CC[C@@H]2[C@@H](CCN2S(=O)(=O)C2CC2)N1CC1CC1`, for which the INHIBITION is given as 49.4%.

Consider `CCN(CC1CCOC1)C(=O)c1cc(OC)c2c(c1)OCCO2` (stereo not drawn), for which the INHIBITION was 30.9%. Consider `O=C(COc1ccc(C(F)(F)F)cc1)N1CCOCC1c1ncon1` (stereo not drawn), for which the INHIBITION is on record as 11.9%.

In the case of `COc1ccc(F)cc1C(C)NC(=O)NCCCn1cncn1` (stereo not drawn), the INHIBITION amounted to 11.9%. Then `CNC(=O)C1(CCCc2cnccn2)CCN1Cc1ccc(C)cc1` (stereo not drawn), with 24.585%; and `COc1cccc(CNC(=O)c2nc3c(s2)CCN(C(C)=O)CC3)c1`, with 10.1%; and `O=C(NCCCn1ccnc1)N1CCCC1c1ccncc1` (stereo not drawn), with 37%. Take `COCC(c1cccc(C(F)(F)F)c1)N(C)C(=O)c1cc(C)no1` (stereo not drawn): the INHIBITION is recorded as -16.4%. For the compound `Cc1cccc(CN2CCc3nnc(CN4CCCC4=O)n3CC2)n1`, the INHIBITION is 35.7%. Consider `CCc1nc(CN(C(C)=O)C2CCN(CCc3ccccc3)C2)no1` (stereo not drawn), for which the INHIBITION is listed as 19.4%.

On to `CC(=O)Nc1nc(C2CCN(C(=O)c3cccnc3)CC2)cs1`, for which the INHIBITION was determined as 60.8%.

Values taken from ChEMBL document CHEMBL4513216, “Probing the Open Global Health Chemical Diversity Library for Multistage-Active Starting Points for Next-Generation Antimalarials” (ACS Infect Dis, 2020).
